PubChem BioAssay (Tox21)
Values joined by “and” are separate entries in the source; they are usually repeats but may differ in a detail not shown here. Equal values may be shown once. More than one record can exist for a structure, and the calls need not agree. Active and inactive are the calls of the source. Calls come from the whole dose curve; as a rule, active = well fitted activation curve with a large enough effect in the repeat runs; inconclusive = weak or mixed curves; inactive = flat fitted curve, though single readings scatter.

experiment: Caspase-3/7 induction in CHO-K1 cells by small molecules, qHTS assay (AID 1346980); conditions: CHO-K1 caspase-3/7 induction, Caspase-Glo luminescence, 17 h; series mostly up to 92.4 µM; caspase-3/7 activation: at the top concentration; note: nearly all actives have a fitted effect of over 15% in size
Description: National Center for Advancing Translational Sciences [NCATS]
NIH Chemical Genomics Center [NCGC]
U.S. Environmental Protection Agency [EPA]
National Institutes of Environmental Health Sciences [NIEHS]
National Toxicology Program [NTP]
Apoptosis is a process of programmed cell death and plays a central role in the development of multicellular organisms. It is a highly regulated process and induces cell death by activating caspases, which are the members of cysteine aspartic acid-specific protease (caspase) family. Caspases involved in apoptosis are classified by their mechanism of action as initiator caspases (caspase-2, -8, -9 and -10) and executioner caspases (caspase-3, -6, and -7). Inhibition of apoptosis results in number of cancers, autoimmune diseases, inflammatory diseases and viral infection. To identify small molecule compounds that induce apoptosis, a homogeneous, luminescent Caspase-Glo 3/7 assay was used. Wild type CHO-K1 cells were used to screen Tox21 libraries for identifying caspase-3/7 activity inducers.
CHO-K1 cells were dispensed at 1,500 per well in 5uL of culture medium into white solid bottom 1536-well plates (Corning Life Sciences, Corning, NY) using a Multidrop Combi (Thermo Scientific, Waltham, MA) dispenser. The assay plates were incubated at 37 C and 5% CO2 for 5hr, and then 23nL of compounds dissolved in DMSO and positive control were transferred using a Pintool station (Wako, San Diego, CA). The assay plates were incubated at 37C and 5% CO2 for 17hr. For caspase-3/7 activity read, 4uL of Caspase-Glo 3/7 reagent (Promega Corporation, Madison, WI) was added to each well of the assay plates using Flying Reagent Dispenser (FRD, Aurora Discovery, San Diego, CA) and incubated the assay plates at room temperature for 30min. The luminescence signal was quantified using a ViewLux plate reader (Perkin Elmer, Shelton, CT).
% is set by controls: 0 for no effect and ±100 for the full control effect; potency is the fitted concentration of half-maximal effect.

| Structure (SMILES) | caspase-3/7 activation | Potency |
| --- | --- | --- |
| O=[N+]([O-])c1cc(Cl)c(Cl)cc1Cl | 0.173% (inactive) |  |
| CC(C)(C)OOC(C)(C)CCC(C)(C)OOC(C)(C)C | -1.04% (inactive) |  |
| O=C([O-])c1ccccn1.O=C([O-])c1ccccn1.O=C([O-])c1ccccn1.[Cr+3] | -0.292% (inactive) |  |
| CCCCC(CC)COC(=O)c1c(Br)c(Br)c(Br)c(Br)c1C(=O)OCC(CC)CCCC (stereo not given) | -0.38% [at 42.5 µM] (inactive) |  |
| CCC(C)(C)c1ccc(O)c(C(C)(C)CC)c1 |  | inactive and 17.2 µM (active) |
| C=C(C)C(=O)OCCCCOC(=O)C(=C)C | 1.33% (inactive) |  |
| COC1CC(=C(c2cccs2)c2cccs2)C[N+](C)(C)C1 (stereo not given) | -0.0939% [at 42.5 µM] (inactive) |  |
| CCC1(CCC(C)C)C(=O)NC(=O)NC1=O | -0.321% (inactive) |  |
| CCOP(=O)(SC(C)CC)N1CCSC1=O (stereo not given) | -0.141% (inactive) |  |
| NC(=O)CF | 0.378% (inactive) |  |
| CCCCC#N | -0.721% (inactive) |  |
| Cc1ccc2c(C)cccc2c1 | 0.236% (inactive) |  |
| c1ccc2sc(SNC3CCCCC3)nc2c1 |  | inactive |
| CCC[N+](CCC)(CCC)CCC | -1.09% (inactive) |  |
| ClCc1ccccc1Cl | 0.651% (inactive) |  |
| [Cl-].[Cl-].[Hg+2] |  | inactive |
| C=CC(=O)NC(C)(C)CC(C)=O | 0.17% (inactive) |  |
| O=C(N[C@H]1CN2CCC1CC2)c1ccc2c(c1)OCCO2 | -1.06% (inactive) |  |
| COC(=O)Cc1ccccc1 | -1.74% (inactive) |  |
| O=C(O)C(Cl)(Cl)Br | -0.97% (inactive) |  |

| Structure (SMILES) | caspase-3/7 activation | Potency |
| --- | --- | --- |
| O=C1c2ccccc2C(=O)N1SC(Cl)(Cl)Cl |  | inactive |
| CCCCC(CC)CO[N+](=O)[O-] (stereo not given) | 0.919% (inactive) |  |
| O=C(NCNC(=O)NC1C(=O)NC(=O)N1CO)NC1C(=O)NC(=O)N1CO (stereo not given) | 1.77% (inactive) |  |
| Cc1ncc(C[n+]2csc(CCO)c2C)c(N)n1 | -0.121% (inactive) |  |
| O=C(CCl)CCl |  | inactive |
| COc1ccc(C(=O)c2c(C)n(CCN3CCOCC3)c3ccccc23)cc1 | 1.97% [at 42.5 µM] (inactive) |  |
| CC(Oc1cc(Cl)c(Cl)cc1Cl)C(=O)O (stereo not given) | -1.02% (inactive) |  |
| CC(C)CCCCCCCOC(=O)c1ccccc1C(=O)OCCCCCCCC(C)C | 0.319% (inactive) |  |
| O=C(O)c1cc(Cl)ccc1Cl | 0.858% (inactive) |  |
| C=CCOC(=O)C(C)(C)OC(=O)c1cc(-n2c(=O)cc(C(F)(F)F)n(C)c2=O)ccc1Cl | -1.15% (inactive) |  |
| OCC1CO1 (stereo not given) |  | inactive |
| c1ccc2c(c1)-c1cccc3cccc-2c13 |  | inactive |
| CC(CC(C(N)=O)(c1ccccc1)c1ccccc1)N(C)C (stereo not given) | 2.3% [at 42.5 µM] (inactive) |  |
| CCCN(CCOc1c(Cl)cc(Cl)cc1Cl)C(=O)n1ccnc1 |  | inactive |
| C=CC(C)(CCC=C(C)C)OC(=O)c1ccccc1N (stereo not given) | 0.308% (inactive) |  |
| O=C=NC1CCCCC1 | 0.376% (inactive) |  |
| CCCBr | 1.68% (inactive) |  |
| OCCCl | 0.468% (inactive) |  |
| CCCCCCCCCCCCN=C(N)N | -1.72% [at 3.27 µM] (inactive) |  |
| CN(C)N | 0.41% (inactive) |  |
